In PubChem BioAssay (NCI):
The panel holds about 79,000 compounds, 15% with a hit somewhere; the sample as a whole holds those more often. The source made the active and inactive calls. No stated cut-off is given here; in the data, active means growth inhibition above about 70%; inactive means the rest.

Experiments:
[1] = NCI Yeast Anticancer Drug Screen. Data for the rad52 strain (AID 147);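 further: 0% = growth of vehicle-treated control cultures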; conditions: S. cerevisiae rad52 mutant growth inhibition, stronger effect = higher value
Outline: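 DNA repair-defective yeast; compound exposure; growth scored against vehicle controls.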

[2] = NCI Yeast Anticancer Drug Screen. Data for the wt1 strain (AID 149);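 further: 0% = growth of vehicle-treated wt1 cultures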; conditions: S. cerevisiae wt1 strain (SPY 50644) growth inhibition, stronger effect = higher value
Outline: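 Compounds are added to wt1 yeast cultures. Growth is then measured. Inhibition is expressed relative to vehicle-treated controls.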

[3] = NCI Yeast Anticancer Drug Screen. Data for the rad50EPP+ strain (AID 151);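 further: 0% = growth of vehicle-treated control cultures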; conditions: S. cerevisiae rad50 mutant strain, stronger effect = higher value
Outline: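 rad50EPP+ yeast treated with test compounds. Readout: growth vs vehicle control.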

[4] = NCI Yeast Anticancer Drug Screen. Data for the mgt1 strain (AID 153); conditions: S. cerevisiae mgt1 mutant growth inhibition, stronger effect = higher value
Outline: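 Growth inhibition relative to vehicle controls was scored for the mgt1 yeast strain after compound exposure.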

[5] = NCI Yeast Anticancer Drug Screen. Data for the rad50 strain (AID 155);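 further: 0% = growth of vehicle-only cultures of the same strain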; conditions: S. cerevisiae rad50 strain growth inhibition, stronger effect = higher value
Outline: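 Inhibition values express reduced yeast growth in compound-treated cultures relative to vehicle-treated controls.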

[6] = NCI Yeast Anticancer Drug Screen. Data for the mec2-1 strain (AID 157); conditions: S. cerevisiae mec2-1 strain, stronger effect = higher value
Outline: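 Growth inhibition is read against vehicle-treated controls after compound exposure of the mec2-1 yeast strain, which is defective in DNA damage repair or cell cycle control.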

[7] = NCI Yeast Anticancer Drug Screen. Data for the rad14 strain (AID 159);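 further: 0% = growth of vehicle-treated control cultures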; conditions: S. cerevisiae rad14 strain growth inhibition, stronger effect = higher value
Outline: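 A mutant yeast strain defective in DNA damage repair is treated with compound; inhibition of its growth is scored against untreated, vehicle-exposed cultures.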

[8] = NCI Yeast Anticancer Drug Screen. Data for the sgs1 mgt1 strain (AID 161);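 further: 0% = growth of cultures given vehicle only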; conditions: S. cerevisiae sgs1 mgt1 strain, stronger effect = higher value
Outline: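 Growth of a repair-deficient yeast mutant was monitored after compound treatment and expressed as inhibition relative to vehicle-treated cultures.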

[9] = NCI Yeast Anticancer Drug Screen. Data for the CLN2oe strain (AID 163);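 further: 0% = growth of vehicle-only control cultures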; conditions: S. cerevisiae CLN2oe strain, stronger effect = higher value
Outline: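 Compound-treated yeast; growth vs vehicle ctrl = % inhibition. Genetically altered strain (cell-cycle control).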

[10] = NCI Yeast Anticancer Drug Screen. Data for the cln2 rad14 strain (AID 165);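 further: 0% = growth equal to vehicle treated cultures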; conditions: S. cerevisiae cln2 rad14 strain, stronger effect = higher value
Outline: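 Growth inhibition, relative to vehicle-treated controls, is the read-out. The test organism is a yeast strain with defined genetic alterations, cln2 rad14.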

[11] = NCI Yeast Anticancer Drug Screen. Data for the bub3 strain (AID 167); conditions: S. cerevisiae bub3 mutant strain, stronger effect = higher value
Outline: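 Steps: expose the mutant yeast strain to compound; grow alongside vehicle-treated cultures; measure growth; express inhibition against the vehicle cultures.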

[12] = NCI Yeast Anticancer Drug Screen. Data for the wt2 strain (AID 169);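 further: 0% = growth of vehicle-treated yeast cultures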; conditions: S. cerevisiae wt2 strain growth inhibition, stronger effect = higher value
Outline: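 Compound exposure of yeast; growth compared with vehicle controls; inhibition reported.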

[13] = NCI Yeast Anticancer Drug Screen. Data for the mlh1 strain (AID 171);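 further: 0% = growth of vehicle-treated control cultures of the same strain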; conditions: S. cerevisiae mlh1 strain growth inhibition, stronger effect = higher value
Outline: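 Compounds are applied to a genetically altered yeast strain, and its growth is compared with that of vehicle-treated cultures to give percent inhibition.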

[14] = NCI Yeast Anticancer Drug Screen. Data for the sgs1 strain (AID 173);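 further: 0% = growth of vehicle-only control cultures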; conditions: S. cerevisiae sgs1 mutant, stronger effect = higher value
Outline: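 Compounds applied to genetically altered yeast; growth compared with vehicle-treated cultures to give % inhibition.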

[15] = NCI Yeast Anticancer Drug Screen. Data for the mlh1 rad18 strain (AID 175); conditions: S. cerevisiae mlh1 rad18 strain growth inhibition, stronger effect = higher value
Outline: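 Cells of a genetically altered yeast strain, deficient in DNA damage repair, were treated with compound. Their growth was then compared with that of vehicle-treated cultures to give inhibition.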

[16] = NCI Yeast Anticancer Drug Screen. Data for the rad18 strain (AID 177); conditions: S. cerevisiae rad18 mutant growth inhibition, stronger effect = higher value
Outline: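 Compounds are applied to a repair-deficient yeast strain, and growth is compared with that of vehicle-treated cultures to give percent inhibition.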

[17] = at 5.0 µM (retest, dose inferred, filed as 0.5)
[18] = at 50.0 µM (retest, dose inferred, filed as 5.0)

Measured: growth inhibition

[N-]=N[N+]#I1OC(C(F)(F)F)(C(F)(F)F)c2ccccc21
active: [1]; at 3.7 µM 82% | [1]; at 11.0 µM 97% | [1]; at 33.0 µM 99% | [1]; at 100.0 µM 100% | [2]; at 3.7 µM 84% | [2]; at 11.0 µM 99% | [2]; at 33.0 µM 99% | [2]; at 100.0 µM 99% | [3]; at 33.0 µM 93% | [3]; at 100.0 µM 99% | [4]; at 3.7 µM 88% | [4]; at 11.0 µM 99% | [4]; at 33.0 µM 100% | [4]; at 100.0 µM 100% | [5]; at 3.7 µM 90% | [5]; at 11.0 µM 97% | [5]; at 33.0 µM 100% | [5]; [18] 99% | [5]; at 50.0 µM 91.7% | [5]; at 100.0 µM 100% | [6]; at 3.7 µM 91% | [6]; at 11.0 µM 99% | [6]; at 33.0 µM 100% | [6]; [18] 99% | [6]; at 50.0 µM 93.7% | [6]; at 100.0 µM 99% | [7]; at 3.7 µM 90% | [7]; at 11.0 µM 99% | [7]; at 33.0 µM 100% | [7]; at 100.0 µM 99% | [8]; [17] 81% | [8]; [18] 98% | [8]; at 50.0 µM 92.8% | [9]; at 3.7 µM 81% | [9]; at 11.0 µM 98% | [9]; at 33.0 µM 99% | [9]; at 100.0 µM 98% | [10]; [18] 98% | [10]; at 50.0 µM 92% | [11]; at 3.7 µM 83% | [11]; [17] 91% | [11]; at 11.0 µM 99% | [11]; at 33.0 µM 100% | [11]; [18] 98% | [11]; at 50.0 µM 92.8% | [11]; at 100.0 µM 97% | [12]; at 3.7 µM 76% | [12]; at 11.0 µM 98% | [12]; at 33.0 µM 99% | [12]; at 100.0 µM 99% | [13]; at 3.7 µM 90% | [13]; at 11.0 µM 98% | [13]; at 33.0 µM 99% | [13]; at 100.0 µM 99% | [14]; at 3.7 µM 89% | [14]; at 11.0 µM 98% | [14]; at 33.0 µM 99% | [14]; at 100.0 µM 99% | [15]; [18] 99% | [15]; at 50.0 µM 92%
inactive: [1]; at 1.2 µM 44% | [2]; at 1.2 µM 17% | [3]; at 1.2 µM 3% | [3]; at 3.7 µM 13% | [3]; at 11.0 µM 42% | [4]; at 1.2 µM 38% | [5]; at 1.2 µM 58% | [5]; [17] 7% | [6]; at 1.2 µM 45% | [6]; [17] 2% | [7]; at 1.2 µM 27% | [9]; at 1.2 µM 40% | [10]; [17] 47% | [11]; at 1.2 µM 28% | [12]; at 1.2 µM 18% | [13]; at 1.2 µM 53% | [14]; at 1.2 µM 41% | [15]; [17] 34%

O=[N+]([O-])c1cccc2nc3ccccc3c(NCCCN3CCOCC3)c12
inactive: [2]; at 1.2 µM -8% | [2]; at 3.7 µM 38% | [3]; at 1.2 µM 19% | [3]; at 3.7 µM 46% | [4]; at 1.2 µM 16% | [4]; at 3.7 µM 43% | [9]; at 1.2 µM -7% | [9]; at 3.7 µM 46% | [11]; at 1.2 µM -14% | [11]; at 3.7 µM 0% | [11]; [17] 0% | [11]; at 11.0 µM 53% | [12]; at 1.2 µM -1% | [12]; at 3.7 µM 19% | [13]; at 1.2 µM 16% | [13]; at 3.7 µM 54%
active: [1]; at 1.2 µM 95% | [1]; at 3.7 µM 97% | [1]; at 11.0 µM 98% | [1]; at 33.0 µM 98% | [1]; at 100.0 µM 98% | [2]; at 11.0 µM 90% | [2]; at 33.0 µM 97% | [2]; at 100.0 µM 98% | [3]; at 11.0 µM 76% | [3]; at 33.0 µM 92% | [3]; at 100.0 µM 96% | [4]; at 11.0 µM 91% | [4]; at 33.0 µM 97% | [4]; at 100.0 µM 98% | [5]; at 1.2 µM 89% | [5]; at 3.7 µM 94% | [5]; [17] 85% | [5]; at 11.0 µM 96% | [5]; at 33.0 µM 97% | [5]; [18] 97% | [5]; at 50.0 µM 96% | [5]; at 100.0 µM 98% | [6]; at 1.2 µM 90% | [6]; at 3.7 µM 97% | [6]; [17] 91% | [6]; at 11.0 µM 98% | [6]; at 33.0 µM 99% | [6]; [18] 99% | [6]; at 50.0 µM 97.3% | [6]; at 100.0 µM 99% | [7]; at 1.2 µM 98% | [7]; at 3.7 µM 98% | [7]; at 11.0 µM 98% | [7]; at 33.0 µM 98% | [7]; at 100.0 µM 98% | [8]; [17] 92% | [8]; [18] 98% | [8]; at 50.0 µM 96.9% | [9]; at 11.0 µM 92% | [9]; at 33.0 µM 96% | [9]; at 100.0 µM 99% | [10]; [17] 98% | [10]; [18] 99% | [10]; at 50.0 µM 98.4% | [11]; at 33.0 µM 93% | [11]; [18] 97% | [11]; at 50.0 µM 90.1% | [11]; at 100.0 µM 98% | [12]; at 11.0 µM 76% | [12]; at 33.0 µM 96% | [12]; at 100.0 µM 98% | [13]; at 11.0 µM 94% | [13]; at 33.0 µM 98% | [13]; at 100.0 µM 99% | [14]; at 1.2 µM 91% | [14]; at 3.7 µM 94% | [14]; at 11.0 µM 96% | [14]; at 33.0 µM 97% | [14]; at 100.0 µM 98% | [15]; [17] 95% | [15]; [18] 98% | [15]; at 50.0 µM 98.2% | [16]; at 1.2 µM 96% | [16]; at 3.7 µM 96% | [16]; at 11.0 µM 97% | [16]; at 33.0 µM 97% | [16]; at 100.0 µM 99%
